This note sets out measurements from PubChem BioAssay (NCATS).

Results filed as inconclusive are left out. Unmarked numbers belong to inactive results. The list shows a part of the results. Calls of active or inactive are those of the source. Unless noted, calls come from the whole dose curve; as a rule, active = well fitted curve in the direction sought with a large enough effect; inconclusive = small, poorly fitted or top-dose-only effect, or another doubt; inactive = no such curve, though single readings can be large; an effect the other way counts as inactive or inconclusive.

Experiment [1] addresses Rap guanine nucleotide exchange factor 3 (Homo sapiens) (UniProt O95398). Description: Confirmatory qHTS for agonist of cAMP-regulated guanine nucleotide exchange factor 3 (EPAC1) (AID 1645881).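 For activation: EPAC1 catalysed release of BODIPY-GDP from Rap1B seen as fluorescence loss; 100% = effect of cAMP agonist control.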 Note: nearly all actives have a fitted effect of over 75% in size. Note: potency is the fitted concentration of half-maximal effect. In general terms: qHTS replaces the single test concentration by a dilution series.
Experiment [2] concerns the target Rap guanine nucleotide exchange factor 4 (Homo sapiens) (UniProt Q8WZA2). Description: Confirmatory qHTS for agonist of cAMP-regulated guanine nucleotide exchange factor 4 (EPAC2) (AID 1645884). For activation: % is set by controls: 0 for no effect and ±100 for the full control effect.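 Note: nucleotide exchange releases bodipy-GDP from Rap1 and this lowers its fluorescence; nearly all actives have a fitted effect of over 65% in size.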 Note: potency is the fitted concentration of half-maximal effect.
Experiment [3] has as its target Rap guanine nucleotide exchange factor 3 (Homo sapiens) (UniProt O95398). Kind of experiment: Counterscreen qHTS for antagonist of cAMP-regulated guanine nucleotide exchange factor 3 (EPAC1) (AID 1645888).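 Note: fluorescence loss as bound BODIPY-GDP is released from Rap1B; % of control where 0% means no effect.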 The procedure, abridged: (§1)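 Rap1B–BODIPY-GDP (250 nM) with 50 uM GDP; compounds pin-transferred to 9.74 nM–152 uM final (activator) or from 7.32 nM upwards (inhibitor). Fluorescence Ex/Em 480/540 nm read at 5 and 30 min, then after adding cAMP or buffer, at room temperature.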
A general note: The purpose of a counterscreen is to sort out artefacts and off-target activity.

Experiment [4] has the same target. Description: Counterscreen qHTS for agonist of cAMP-regulated guanine nucleotide exchange factor 3 (EPAC1) (AID 1645889). For activation: % of control where 0% means no effect. Note: nearly all actives have a fitted effect of over 40% in size. Note: potency is the fitted concentration of half-maximal effect. The essentials: as §1
In experiment [5] the target is Tumor susceptibility gene 101 protein (Homo sapiens) (UniProt Q99816). Kind of experiment: qHTS Assay for Iinhibitors of HIV-1 Budding by Blocking the Interaction of PTAP/TSG101: Hit Validation (AID 651600). Note: potency is the fitted concentration of half-maximal effect; nearly all actives have a fitted effect of over 70% in size. The essentials: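 Fluorescence polarization binding assay: Tsg101 binding domain (10 uM) mixed with compounds and FITC-labeled PTAP peptide (50 nM) in HEPES pH 7.5, 0.15 M NaCl, 0.01% Tween 20, EDTA, TCEP; 20 min at r.t.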

Experiment [6] concerns the target Mitogen-activated protein kinase 10 (Mus musculus) (UniProt Q61831). Description: JNK3 AlphaScreen Assay (AID 530; active = well fitted curve in either direction with a large enough effect, not every such curve was filed as active;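 note: kinase came from lysate of stimulated human HepG2 cells; signal reports phosphorylation of biotinylated GST-cJun 1-79 at Ser73 with 10 µM ATP; series mostly up to about 57 µM; % is set by controls: 0 for no effect and ±100 for the full control effect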). The procedure, abridged: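 Pre-activated (IL-1β/TNFα) JNK3 in HepG2 lysates phosphorylates biotin-GST-cJun(1-79), 10 uM ATP; anti-phospho-cJun(Ser73) AlphaScreen read at room temperature, pH 7.6 Tris buffer. Compounds pre-incubated 15 min as titrations.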

The target of experiment [7] is Cytochrome P450 3A4 (Homo sapiens) (UniProt P08684). Kind of experiment: qHTS Assay for Inhibitors and Substrates of Cytochrome P450 3A4 (AID 884). Note: series mostly up to about 57 µM; % is set by controls: 0 for no effect and ±100 for the full control effect; nearly all actives have a fitted effect of over 50% in size. The essentials: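 20 nM human CYP3A4 with 25 uM Luciferin-PPXE (at KM) in 200 mM KPO4, preincubated 10 min with compound; NADPH regeneration started a 60 min RT reaction. Luciferin detected by luminescence, normalized to 57 uM ketoconazole as full inhibition.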

For experiment [8], the target named is DNA polymerase iota (Homo sapiens) (UniProt Q9UNA4). Kind of experiment: qHTS for Inhibitors of Polymerase Iota: Confirmatory Assay for Cherry-picked Compounds (AID 720496). Note: potency is the fitted concentration of half-maximal effect. The conditions noted are these: Pol iota primer extension, TAMRA/BHQ fluorescence. The essentials: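 Human Pol iota (10 nM) was preincubated 15 min at room temperature with compound, then started with 50 nM TAMRA/BHQ-2 quenched primer-template substrate. Fluorescence (ex 525/em 598 nm) was read at 0 and 10 min.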

Experiment [9] deals with Flap endonuclease 1 (Homo sapiens) (UniProt P39748). Description: qHTS Assay for the Inhibitors of FEN1: Confirmatory Assay for Cherry-picked Compounds (AID 720498). Note: potency is the fitted concentration of half-maximal effect; nearly all actives have a fitted effect of over 60% in size. The conditions noted are these: FEN1 flap cleavage, TAMRA/BHQ2 fluorogenic DNA substrate. The procedure, abridged:
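FEN1 at 10 nM was preincubated with compound for 15 min at room temperature, then 50 nM (final) double-flap DNA substrate was added. TAMRA fluorescence released from the BHQ-2-quenched flap was read at 0 and 15 min (ex 525/em 598 nm).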

Experiment [10] in a line: qHTS for Inhibitors of the vitamin D receptor (VDR): Hit Validation using a Texas Red Assay (AID 602201). Note: potency is the fitted concentration of half-maximal effect. The procedure, abridged:
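Fluorescence polarization with 1.5 uM VDR-LBD, LG19078 and 7 nM Texas Red (final). After 2 hours at ambient temperature, read at Ex 595 nm/Em 615 nm.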

Experiment [11] is described as follows: qHTS Assay for Inhibitors of Fructose-1,6-bisphosphate Aldolase from Giardia Lamblia: Giardia lamblia growth inhibition (AID 2785). Note: % is set by controls: 0 for no effect and ±100 for the full control effect; nearly all actives have a fitted effect of over 70% in size. The procedure, abridged: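 G. lamblia WB trophozoites (100 cells/well) were grown with compound at 37C for 48 h in modified TYI-S-33 medium, pH 7.0. Growth was measured by ATPlite luminescence after 20 min at room temperature.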

Experiment [12] can be described thus: qHTS Assay for Inhibitors of Fructose-1,6-bisphosphate Aldolase from Giardia Lamblia: Mammalian cellular toxicity (AID 2786).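 Note: compound exposure lasted 48 h before reading; % is set by controls: 0 for no effect and ±100 for the full control effect; nearly all actives have a fitted effect of over 60% in size.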 The procedure, abridged: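 CHO cells seeded at 250 cells/well with pin-tool-added compound, incubated 48 h at 37 °C, 5% CO2. Viability read as ATP content by ATPlite luminescence after 20 min.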
Experiment [13] concerns the target Tyrosyl-DNA phosphodiesterase 1 (Homo sapiens) (UniProt Q9NUW8). Description: Confirmation Assay for Inhibitors of Tyrosyl-DNA Phosphodiesterase (TDP1) (AID 489007). Note: potency is the fitted concentration of half-maximal effect; nearly all actives have a fitted effect of over 40% in size. The conditions noted are these: recombinant human TDP1 enzymatic activity, dose-response. The essentials: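 Tdp1 1 nM + cpd, 15 min RT; add biotin/phosphotyrosine-FITC oligo 15 nM, 5 min RT; add AS donor/acceptor beads 10 ug/ml, 10 min RT; read AlphaScreen. No-enzyme wells = max signal.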

Experiment [14] has as its target Phosphoglycerate kinase, glycosomal (Trypanosoma brucei brucei) (UniProt P07378). Description: qHTS for inhibitors of Phosphogylcerate Kinase: Hit Validation Screen (AID 686980). Note: potency is the fitted concentration of half-maximal effect; nearly all actives have a fitted effect of over 65% in size. As to conditions: TbPGK coupled GAPDH assay, Kinase-Glo luminescence. The procedure, abridged: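 Luminescent ATP detection (Kinase-Glo Plus) follows a 60-minute room-temperature incubation, with wells lacking PGK as controls. Buffer: 100 mM TEA (pH 7.6), 5 mM MgCl2, 0.01% Tween-20. Coupling enzyme GAPDH (100 nM final) supplies unstable 1,3-BPG in-well.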

Experiment [15] concerns the target DNA polymerase eta (Homo sapiens) (UniProt Q9Y253). Kind of experiment: qHTS for Inhibitors of Polymerase Eta: Confirmatory Assay for Cherry-picked Compounds (AID 720502). Note: potency is the fitted concentration of half-maximal effect. As to conditions: Pol eta primer extension, TAMRA/BHQ fluorescence, 10 min. The essentials: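 Human Pol eta (10 nM) was preincubated with compounds for 15 min at room temperature before adding 50 nM (final) DNA substrate: primer plus TAMRA reporter strand annealed to a BHQ-2-labeled template. Fluorescence (ex 525/em 598 nm) was read at 0 and 10 min.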

Chain of Rap guanine nucleotide exchange factor 4 (Homo sapiens) (Q8WZA2 whole entry, looked up): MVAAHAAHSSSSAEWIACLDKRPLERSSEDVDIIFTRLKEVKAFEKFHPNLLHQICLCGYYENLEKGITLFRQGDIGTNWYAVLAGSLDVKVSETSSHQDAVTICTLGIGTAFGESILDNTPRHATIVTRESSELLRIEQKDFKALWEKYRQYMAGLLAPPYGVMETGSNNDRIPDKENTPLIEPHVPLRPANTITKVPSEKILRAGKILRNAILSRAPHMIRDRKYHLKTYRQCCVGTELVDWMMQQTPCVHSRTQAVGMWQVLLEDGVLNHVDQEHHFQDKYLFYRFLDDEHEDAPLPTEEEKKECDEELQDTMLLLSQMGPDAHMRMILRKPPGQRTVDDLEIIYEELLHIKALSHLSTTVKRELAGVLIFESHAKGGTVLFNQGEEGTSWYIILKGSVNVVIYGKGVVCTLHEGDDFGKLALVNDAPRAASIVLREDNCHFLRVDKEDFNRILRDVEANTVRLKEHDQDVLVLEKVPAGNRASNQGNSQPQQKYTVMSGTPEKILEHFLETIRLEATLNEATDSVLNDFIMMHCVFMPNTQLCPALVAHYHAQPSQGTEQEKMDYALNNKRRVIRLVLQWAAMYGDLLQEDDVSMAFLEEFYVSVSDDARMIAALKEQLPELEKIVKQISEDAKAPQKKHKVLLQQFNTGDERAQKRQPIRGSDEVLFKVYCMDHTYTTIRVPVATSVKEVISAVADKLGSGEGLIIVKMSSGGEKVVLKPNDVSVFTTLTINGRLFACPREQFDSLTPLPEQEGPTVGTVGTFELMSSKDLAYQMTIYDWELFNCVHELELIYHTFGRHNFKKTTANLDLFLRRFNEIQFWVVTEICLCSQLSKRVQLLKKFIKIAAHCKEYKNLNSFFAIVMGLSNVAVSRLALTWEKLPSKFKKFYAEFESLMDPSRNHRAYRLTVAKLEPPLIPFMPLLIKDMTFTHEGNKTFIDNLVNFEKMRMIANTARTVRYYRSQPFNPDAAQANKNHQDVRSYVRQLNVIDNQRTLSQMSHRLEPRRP
Chain of Rap guanine nucleotide exchange factor 3 (Homo sapiens) (O95398 whole entry, looked up): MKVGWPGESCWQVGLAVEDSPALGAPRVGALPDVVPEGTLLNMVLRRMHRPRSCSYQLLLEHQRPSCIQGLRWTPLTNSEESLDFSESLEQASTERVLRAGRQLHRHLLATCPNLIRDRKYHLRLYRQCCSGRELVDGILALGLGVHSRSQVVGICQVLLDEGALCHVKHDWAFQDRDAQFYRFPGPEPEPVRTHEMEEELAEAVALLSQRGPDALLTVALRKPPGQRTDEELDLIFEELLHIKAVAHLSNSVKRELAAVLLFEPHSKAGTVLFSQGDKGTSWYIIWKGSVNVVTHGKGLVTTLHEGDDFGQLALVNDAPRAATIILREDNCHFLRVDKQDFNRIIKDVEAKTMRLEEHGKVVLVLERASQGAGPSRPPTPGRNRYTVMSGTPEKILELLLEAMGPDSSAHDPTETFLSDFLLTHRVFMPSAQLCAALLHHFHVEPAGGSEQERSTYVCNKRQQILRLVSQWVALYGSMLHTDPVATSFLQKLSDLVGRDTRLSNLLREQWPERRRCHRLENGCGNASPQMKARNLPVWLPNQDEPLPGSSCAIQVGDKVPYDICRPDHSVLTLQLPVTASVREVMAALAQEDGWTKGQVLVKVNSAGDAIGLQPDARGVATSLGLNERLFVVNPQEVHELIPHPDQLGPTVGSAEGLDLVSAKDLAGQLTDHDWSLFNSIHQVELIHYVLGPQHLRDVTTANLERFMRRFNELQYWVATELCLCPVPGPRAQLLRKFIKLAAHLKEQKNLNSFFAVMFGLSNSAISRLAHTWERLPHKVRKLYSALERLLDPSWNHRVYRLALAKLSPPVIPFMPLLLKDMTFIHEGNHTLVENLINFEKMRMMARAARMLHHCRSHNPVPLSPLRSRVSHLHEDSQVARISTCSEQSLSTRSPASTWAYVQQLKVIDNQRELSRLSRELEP
Chain of Flap endonuclease 1 (Homo sapiens) (P39748 whole entry, looked up): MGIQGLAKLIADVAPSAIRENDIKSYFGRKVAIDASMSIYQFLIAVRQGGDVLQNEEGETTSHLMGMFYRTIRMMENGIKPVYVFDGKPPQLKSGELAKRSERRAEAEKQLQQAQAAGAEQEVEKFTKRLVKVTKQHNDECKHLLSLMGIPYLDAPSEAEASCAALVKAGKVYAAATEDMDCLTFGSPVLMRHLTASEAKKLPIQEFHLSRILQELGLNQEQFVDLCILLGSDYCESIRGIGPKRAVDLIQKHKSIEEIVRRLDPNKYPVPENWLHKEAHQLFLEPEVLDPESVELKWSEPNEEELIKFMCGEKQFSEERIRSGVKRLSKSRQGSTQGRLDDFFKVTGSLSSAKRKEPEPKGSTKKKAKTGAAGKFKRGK
Chain of Tumor susceptibility gene 101 protein (Homo sapiens) (Q99816 whole entry, looked up, the tested form may be a part): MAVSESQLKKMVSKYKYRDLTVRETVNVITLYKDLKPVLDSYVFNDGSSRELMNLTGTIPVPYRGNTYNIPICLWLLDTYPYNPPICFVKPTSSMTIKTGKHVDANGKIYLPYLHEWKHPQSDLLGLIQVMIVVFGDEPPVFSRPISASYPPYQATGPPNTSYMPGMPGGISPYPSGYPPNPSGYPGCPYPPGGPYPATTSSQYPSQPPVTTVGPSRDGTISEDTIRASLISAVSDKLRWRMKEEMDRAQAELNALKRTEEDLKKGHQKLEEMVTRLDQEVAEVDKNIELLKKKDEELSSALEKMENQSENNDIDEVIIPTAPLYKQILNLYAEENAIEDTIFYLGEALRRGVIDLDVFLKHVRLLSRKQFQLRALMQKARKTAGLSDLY
Chain of DNA polymerase iota (Homo sapiens) (Q9UNA4 whole entry, looked up): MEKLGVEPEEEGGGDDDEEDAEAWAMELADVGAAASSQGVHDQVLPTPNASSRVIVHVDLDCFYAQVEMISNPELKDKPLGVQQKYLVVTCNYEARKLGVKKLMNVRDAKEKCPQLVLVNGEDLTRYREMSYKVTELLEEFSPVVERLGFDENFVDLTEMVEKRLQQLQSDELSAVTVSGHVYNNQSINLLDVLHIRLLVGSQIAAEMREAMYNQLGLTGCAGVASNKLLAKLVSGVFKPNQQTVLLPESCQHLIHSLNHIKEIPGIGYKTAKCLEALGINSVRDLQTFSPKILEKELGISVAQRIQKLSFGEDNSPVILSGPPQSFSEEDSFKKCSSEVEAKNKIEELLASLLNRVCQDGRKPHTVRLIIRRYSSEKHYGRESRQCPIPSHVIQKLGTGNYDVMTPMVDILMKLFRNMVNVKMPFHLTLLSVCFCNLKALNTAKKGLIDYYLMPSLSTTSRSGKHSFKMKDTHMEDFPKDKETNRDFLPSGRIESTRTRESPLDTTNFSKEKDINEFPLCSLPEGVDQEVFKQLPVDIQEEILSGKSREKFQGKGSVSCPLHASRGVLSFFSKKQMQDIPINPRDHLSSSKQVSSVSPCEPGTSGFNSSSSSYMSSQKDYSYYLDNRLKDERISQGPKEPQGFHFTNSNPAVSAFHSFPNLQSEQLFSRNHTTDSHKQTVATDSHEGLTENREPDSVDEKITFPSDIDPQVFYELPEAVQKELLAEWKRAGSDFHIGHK
Chain of Cytochrome P450 3A4 (Homo sapiens) (P08684 whole entry, looked up): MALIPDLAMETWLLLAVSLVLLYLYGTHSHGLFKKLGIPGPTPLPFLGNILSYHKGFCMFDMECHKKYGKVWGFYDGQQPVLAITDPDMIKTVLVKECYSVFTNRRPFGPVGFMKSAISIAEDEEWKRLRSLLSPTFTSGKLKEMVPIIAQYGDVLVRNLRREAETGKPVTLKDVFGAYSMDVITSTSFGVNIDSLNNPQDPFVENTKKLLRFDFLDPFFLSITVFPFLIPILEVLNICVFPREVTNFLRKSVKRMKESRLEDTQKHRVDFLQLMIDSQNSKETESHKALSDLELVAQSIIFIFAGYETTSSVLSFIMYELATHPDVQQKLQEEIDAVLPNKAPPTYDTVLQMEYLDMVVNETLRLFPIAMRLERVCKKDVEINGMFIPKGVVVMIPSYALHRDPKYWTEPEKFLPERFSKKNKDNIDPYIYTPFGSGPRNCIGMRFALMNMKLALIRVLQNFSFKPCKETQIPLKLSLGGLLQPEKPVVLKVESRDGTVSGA
Chain of Phosphoglycerate kinase, glycosomal (Trypanosoma brucei brucei) (P07378 whole entry, looked up): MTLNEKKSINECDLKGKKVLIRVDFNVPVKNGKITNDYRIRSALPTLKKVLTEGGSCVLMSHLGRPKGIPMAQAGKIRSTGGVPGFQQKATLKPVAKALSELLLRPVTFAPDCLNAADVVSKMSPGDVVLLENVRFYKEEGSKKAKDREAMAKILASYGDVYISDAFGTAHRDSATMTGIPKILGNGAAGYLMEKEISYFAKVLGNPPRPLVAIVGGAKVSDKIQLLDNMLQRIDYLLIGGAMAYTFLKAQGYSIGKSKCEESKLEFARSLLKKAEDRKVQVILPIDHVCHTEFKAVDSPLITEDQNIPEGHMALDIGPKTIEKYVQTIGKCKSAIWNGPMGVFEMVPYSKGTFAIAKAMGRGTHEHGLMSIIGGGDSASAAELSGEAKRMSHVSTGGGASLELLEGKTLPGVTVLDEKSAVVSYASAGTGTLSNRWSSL
Chain of Tyrosyl-DNA phosphodiesterase 1 (Homo sapiens) (Q9NUW8 whole entry, looked up): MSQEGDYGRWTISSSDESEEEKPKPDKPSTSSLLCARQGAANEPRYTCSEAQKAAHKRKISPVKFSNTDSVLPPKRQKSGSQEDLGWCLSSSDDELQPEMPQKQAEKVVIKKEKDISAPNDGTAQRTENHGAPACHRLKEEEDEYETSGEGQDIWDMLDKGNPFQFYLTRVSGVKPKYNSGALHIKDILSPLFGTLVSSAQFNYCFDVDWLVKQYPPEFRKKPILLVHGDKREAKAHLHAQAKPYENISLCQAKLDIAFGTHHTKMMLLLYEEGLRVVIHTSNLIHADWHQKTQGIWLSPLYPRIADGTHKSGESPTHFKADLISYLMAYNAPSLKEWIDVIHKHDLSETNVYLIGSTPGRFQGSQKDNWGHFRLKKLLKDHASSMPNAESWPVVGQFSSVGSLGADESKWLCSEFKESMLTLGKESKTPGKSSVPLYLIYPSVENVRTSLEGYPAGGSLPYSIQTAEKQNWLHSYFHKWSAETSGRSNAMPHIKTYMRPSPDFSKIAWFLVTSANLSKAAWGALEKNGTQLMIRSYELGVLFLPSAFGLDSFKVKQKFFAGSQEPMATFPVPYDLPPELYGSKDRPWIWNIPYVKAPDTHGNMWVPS

Turning to `CCOC(=O)C1C(=O)C=C(c2ccc(C)cc2)CC1c1ccccc1` (centres undefined), the Potency result in [1] is “inactive”. For the same molecule, the activation in experiment [2] is 7.74% [at 17.1 µM, percent relative to cAMP agonist control]; in experiment [4], 8.22% [at 30.8 µM]. For the same molecule, in experiment [3], the activity change, negative = inhibition is -1.31% [at 30.8 µM].

On to `CN(N=Nc1ccc([N+](=O)[O-])cc1)c1ccccc1`, for which the Potency in experiment [5] was 13 µM (active); in experiment [1] it was 112 µM (active); in experiment [2], 100 µM (active). For the same molecule, in [3], the Potency entry was “inactive”.

Take `CC(C)CNC(=O)C1(C)CCCCCN1Cc1ccccc1-c1ccccc1` (centres undefined): the Potency result in experiment [1], in experiment [2], in experiment [3] and in experiment [4] was “inactive” each time.

On to `CC1=C(C(=O)OCc2ccccc2)C(c2ccc(C(C)(C)C)cc2)NC(=O)N1CCCCCC(=O)O` (centres undefined), for which the Potency result in [6], in experiment [7], in [1], in experiment [2] and in experiment [3] was “inactive” in each case.

In the case of `COc1ccc(-c2nn(-c3ccccc3)cc2/C=C2/SC(=S)N(CCCC(=O)O)C2=O)c(C)c1`, the Potency in [8] is 75.2 µM (active); in experiment [9], 47.8 µM (active). The Potency entry in experiment [1], in [2], in experiment [3] and in [4] was “inactive” in each case.

`O=C(O)CSc1nnc(COc2cccc3ccccc23)n1Cc1ccccc1`: the Potency entry in [1], in [2], in [3] and in experiment [4] was “inactive” in each case.

As for `CCN(CC)S(=O)(=O)c1ccc2[nH]c(=O)cc(C(=O)Nc3ccc(C)c(S(=O)(=O)N(CC)CC)c3)c2c1`, the Potency result in [1], in [2], in [3] and in experiment [4] was “inactive” each time.

Consider `CN(CC(=O)Nc1ccccc1Cl)C(=O)c1ccc(Cl)c(S(=O)(=O)N2CCCCCC2)c1`, for which the Potency entry in experiment [1], in experiment [2], in experiment [3] and in [4] was “inactive” in each case.

`O=C(COC(=O)c1c2c(nc3ccccc13)/C(=C\c1ccco1)CC2)NC1CCCC1`: the Potency result in experiment [1], in experiment [2], in experiment [3] and in experiment [4] was “inactive” throughout.

For the molecule `O=C(COc1ccc(Cl)cc1Cl)c1ccc[nH]1`, the Potency result in experiment [1] is “inactive”. Moreover, the activation in experiment [2] is -1.61% [at 17.1 µM, percent relative to cAMP agonist control]; in experiment [4], 7.74% [at 30.8 µM]. Besides, in [3], the activity change, negative = inhibition was -17.9% [at 30.8 µM].

Take `CCC(=C(c1ccc(OC)cc1)c1ccc(OC)cc1)c1cn(CC(O)CN(CCO)CCO)c2ccccc12` (centres undefined): the Potency result in experiment [1], in experiment [2], in experiment [3] and in experiment [4] was “inactive” each time.

`Cc1cccc(NC(=S)N2CCN(S(=O)(=O)c3cccc(F)c3)CC2)c1`: the Potency result in [1], in [2], in experiment [3] and in experiment [4] was “inactive” throughout.

For the molecule `COc1ccc(-c2nc(CCNS(=O)(=O)c3ccc4c(c3)OCCO4)cs2)cc1`, the Potency entry in [1], in [2], in experiment [3] and in experiment [4] was “inactive” each time.

With `O=C(O)C1Nc2c(Cl)cc(Cl)c(Cl)c2C2C=CCC12` (centres undefined), the Potency entry in experiment [1], in [2], in experiment [3] and in experiment [4] was “inactive” throughout.

On to `COc1ccc(-c2ccc(C(=O)NCC3CC3)c3occc23)c(C)c1`, for which the Potency entry in experiment [1], in experiment [2], in [3] and in experiment [4] was “inactive” in each case.

As to `CC(=O)NC(c1ccc(Cl)cc1Cl)c1ccc2cccnc2c1O` (centres undefined), the Potency entry in experiment [1], in experiment [2], in experiment [3] and in [4] was “inactive” throughout.

In the case of `O=C(NC1(O)C(=O)c2ccccc2C1=O)c1ccccc1`, the Potency in [10] is 6.31 µM (active). In addition, the Potency result in [1], in experiment [2] and in [3] was “inactive” in each case.

Regarding `Nc1ccc2nc3c(=O)[nH]c(=S)[nH]c3nc2c1`, the result in [11] and in experiment [12] was inactive. Also, the Potency in [13] was 39.8 µM (active); in [5] it was 18.3 µM (active); in [14] it was 16.3 µM (active); in [8] it was 33.6 µM (active); in [9], 67.5 µM (active); in experiment [15] it was 19 µM (active). The Potency is 79.4 µM (active) in experiment [1], 100 µM (active) in [2] and 44.7 µM (active) in experiment [4]. In addition, the Potency entry in [3] is “inactive”.

As for `O=C(O)c1ccc(COc2ccc3ccccc3c2/C=C2/NC(=O)N(Cc3ccc(F)cc3)C2=O)cc1`, the Potency result in experiment [1], in experiment [2], in experiment [3] and in [4] was “inactive” in each case.

As for `O=S(=O)(c1cc(C(F)(F)F)ccc1Cl)N1CCN(c2ncnc3ccccc23)CC1`, the Potency result in [1], in [2] and in experiment [4] was “inactive” throughout.

Take `CCOC(=O)c1c(CC(C)C)csc1NC(=O)COC(=O)c1ccc(O)cc1`: the Potency result in experiment [1], in [2], in experiment [3] and in [4] was “inactive” in each case.

Take `CCOC(=O)[C@H]1[C@H]2COc3ccc(C)cc3[C@@H]2N2C(=O)c3cc(F)c(F)cc3NC(=O)[C@@]12C`: the Potency entry in [1], in experiment [2], in [3] and in experiment [4] was “inactive” throughout.

Take `COc1ccc(-n2nnnc2C(c2ccccc2OC(F)(F)F)N2CCN(C/C=C/c3ccccc3)CC2)cc1` (centres undefined): the Potency result in experiment [1], in experiment [2], in experiment [3] and in experiment [4] was “inactive” throughout.

In the case of `CCOc1cc(C)c(-c2onc(C(F)(F)F)c2-c2csc(C)n2)c(O)c1`, the Potency result in [1], in [2], in [3] and in experiment [4] was “inactive” throughout.

For the molecule `CN(CC(=O)Nc1ccc(F)cc1)C(=O)COc1ccc(C(=O)c2ccccc2)cc1`, the Potency result in experiment [1], in experiment [2], in [3] and in [4] was “inactive” each time.

`Cc1cc(Br)c2c(c1)[C@](O)(c1cn(C)c3ccccc13)C(=O)N2C`: the Potency result in experiment [1] was “inactive”. Besides, the activation was 1.9% [at 17.1 µM, percent relative to cAMP agonist control] in [2] and 24.7% [at 30.8 µM] in [4]. Also, the activity change, negative = inhibition in experiment [3] is -15.6% [at 30.8 µM].
